Records with an inconclusive call do not appear. Active and inactive are the calls of the source. Calls come from the whole dose curve; as a rule, active = well fitted inhibition curve with a large enough effect; inconclusive = small, poorly fitted or top-dose-only effect, or effect the other way; inactive = flat fitted curve, though single readings scatter.

ATP-dependent 6-phosphofructokinase (Trypanosoma brucei brucei), sequence (O15648 whole entry, looked up): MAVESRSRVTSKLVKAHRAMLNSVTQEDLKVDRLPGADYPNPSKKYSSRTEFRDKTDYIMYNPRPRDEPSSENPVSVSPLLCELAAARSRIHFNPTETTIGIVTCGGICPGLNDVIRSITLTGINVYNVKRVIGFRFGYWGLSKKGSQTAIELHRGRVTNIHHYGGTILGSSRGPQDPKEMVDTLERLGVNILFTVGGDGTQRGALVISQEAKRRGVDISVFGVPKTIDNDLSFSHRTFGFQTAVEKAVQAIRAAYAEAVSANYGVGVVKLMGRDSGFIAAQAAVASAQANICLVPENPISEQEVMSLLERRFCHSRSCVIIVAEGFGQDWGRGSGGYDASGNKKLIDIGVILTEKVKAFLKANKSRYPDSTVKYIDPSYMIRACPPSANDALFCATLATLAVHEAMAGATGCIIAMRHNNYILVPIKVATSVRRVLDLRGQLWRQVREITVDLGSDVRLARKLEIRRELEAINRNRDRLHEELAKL

This experiment addresses ATP-dependent 6-phosphofructokinase (Trypanosoma brucei brucei) (UniProt O15648). Briefly: qHTS Validation Assay to Find Inhibitors of T. brucei phosphofructokinase (AID 485368). Conditions: T. brucei PFK enzyme assay, qHTS 7-point titration; series mostly up to 57.5 µM. The source says: NIH Molecular Libraries Probe Production Network [MLPCN]
NIH Chemical Genomics Center [NCGC]
PI Name: Malcolm Walkinshaw, University of Edinburgh
Various species of the protozoan family Trypanosomatidae are responsible for a range of serious human diseases in tropical and subtropical areas of the world. […] Many of the disorders caused by trypanosomatids are fatal if left untreated, but most currently used drugs are inefficient and toxic.
Oxidative metabolism involving the mitochondrial tricarboxylic acid cycle and oxidative phosphorylation are repressed in these parasites, and recent RNA interference (RNAi) experiments have shown that even partial depletion of certain individual glycolytic enzymes can lead to the death of cultured parasites. One such glycolytic enzyme, phosphofructokinase (PFK), catalyzes the formation of fructose-1,6-bisphosphate (F1,6BP) and ADP from fructose-6-phosphate (F6P) and ATP, and in many metabolic circumstances makes an important contribution to the control of flux through the glycolytic pathway. As a specific glycolytic target, PFK is particularly attractive as it catalyzes the first irreversible step in glycolysis, and structural and kinetic studies have shown very substantial and essential differences from corresponding host enzymes, allowing for the discovery of parasite-selective inhibitors.
The goal of this screen is to find small-molecule inhibitors of T. brucei PFK using a biochemical assay that measures PFK activity as a function of ADP production. A luminescence-based assay for T. brucei PFK activity has been developed which uses luciferase to detect production of ADP. Traditional luciferase-based nucleotide detection reagents rely on ATP production as a direct substrate for the luciferase reaction; however, PFK catalyzes the transfer of a phosphate from ATP to F6P, resulting in the net depletion of ATP. To directly measure the ADP product of the PFK reaction, we used the ADP-Glo detection kit (Promega), which utilizes two separate reactions to 1) deplete all remaining uncatalyzed ATP and 2) convert all remaining ADP to ATP, which is then detected through a traditional luciferase-coupled reaction. Compounds were screened as a concentration-titration series that ranged from 57 uM to 0.7 nM.
NCGC Assay Protocol Summary:
Substrate buffer was dispensed into white, solid 1536-well plates at 3uL/well in 0.1M triethanolamine (TEA) buffer, pH 8.0, containing final concentrations of 5 mM MgCl2, 0.01% Tween20, 0.5 mM fructose-6-phosphate (F6P) and 0.1mM ATP. Then, 23 nL of compounds or DMSO were delivered to each well using a pin tool. One uL T. brucei PFK (0.1M TEA, 0.01% Tween20, 0.1% bovine serum albumin (BSA) and 1.25nM PFK, final concentrations) was then dispensed, and plates were incubated at room temperature for 45 min. The luminescent detection reagent, ADP-Glo (Promega), was then added in two steps: the first reagent, ADP-Glo (which converts remaining uncatalyzed ATP), was added at 2.5uL/well and incubated for ten minutes at room temperature, and the second component, Kinase Detection reagent (which converts ADP to ATP as a substrate for luciferase-based luminescence), was added immediately after at 5uL/well, followed by one final ten minute room temperature incubation. The plates were measured on a ViewLux plate reader for luminescent signal using a clear filter with a one second exposure. The %Activity was determined from the corrected luminescence values. As no specific T. brucei PFK inhibitors have been identified in the literature, 1x (1.25nM) and 0x PFK enzyme controls (untreated) were included to normalize %Activity of identified inhibitors; 0x enzyme values corresponded to 100%Activity (full inhibition), while 1x PFK enzyme values were used to normalize 0%Activity (no inhibition).
Concentration-response curves were fitted to the signals arising from the resulting luminescence. […]
In general terms: qHTS replaces the single test concentration by a dilution series.
Turning to `CCCOc1ccccc1-c1nc2n[nH]nc2c(=O)[nH]1`, the outcome was inactive. As for `COc1ccc(CCN(C)CCCC(C#N)(c2cc(OC)c(OC)c(OC)c2)C(C)C)cc1OC` (stereo not given), the compound was called inactive.

On to `Cc1cc(C)c(/C=C2\C(=O)Nc3ccccc32)[nH]1`, for which the outcome was inactive.

Consider `NC(N)=N/N=C/c1c(Cl)cccc1Cl`, for which the compound was classed as inactive. On to `CCOC(=O)C1=C(C)NC(C)=C(C(=O)OC)C1c1cccc(Cl)c1Cl` (stereo not given), for which the outcome was inactive. With `COCCOC(=O)C1=C(C)NC(C)=C(C(=O)OC(C)C)C1c1cccc([N+](=O)[O-])c1` (stereo not given), the compound was called inactive. Next, `CN1C(=O)CC[C@H]1c1cccnc1`: “inactive”. To `Cc1nc2c([nH]1)c(=O)n(C)c(=O)n2Cc1ccco1` belongs “inactive”; to `c1ccc2c(c1)CCCC2C1=NCCN1` (stereo not given), “inactive”. To `CCCCCCCC/C=C\CCCCCCCC(=O)NCc1ccc(O)c(OC)c1` belongs “inactive”.

Take `COC(=O)C1=C(C)NC(C)=C(C(=O)OCCN(C)Cc2ccccc2)C1c1cccc([N+](=O)[O-])c1` (stereo not given): the compound was classed as inactive. Take `COCC(=O)O[C@]1(CCN(C)CCCc2nc3ccccc3[nH]2)CCc2cc(F)ccc2[C@@H]1C(C)C`: the result was inactive. To `CC(C)[N+](C)(CCOC(=O)C1c2ccccc2Oc2ccccc21)C(C)C` belongs “inactive”; to `CCCCNC(=O)NS(=O)(=O)c1ccc(C)cc1`, “inactive”; to `C[N+](C)(C)CCOC(=O)CCC(=O)OCC[N+](C)(C)C`, “inactive”. Regarding `Cc1ccc(=O)n(-c2ccccc2)c1`, the call was inactive. In the case of `Cc1ccc(/C(=C\CN2CCCC2)c2ccccn2)cc1`, the call was inactive.

With `CCCCNc1ccc(C(=O)OCCN(C)C)cc1`, the compound was classed as inactive. Next, `CCOC(=O)c1cnc2c(cnn2CC)c1NN=C(C)C`: “inactive”. To `Brc1c(NC2=NCCN2)ccc2nccnc12` belongs “inactive”; to `NCCCNCCSP(=O)(O)O`, “inactive”; to `COC(=O)[C@@H](N)Cc1ccc(O)c(O)c1`, “inactive”. Next, `NC(=O)N1c2ccccc2C=Cc2ccccc21`: “inactive”. `CCc1c(C)[nH]c2c1C(=O)C(CN1CCOCC1)CC2` (stereo not given): the result was inactive. To `C[C@@H](O)[C@H]1C(=O)N2C(C(=O)O)=C(SCCN=CN)C[C@H]12` belongs “inactive”. `CC(C)NCC(O)c1cc(O)cc(O)c1` (stereo not given): the compound was called inactive. Next, `COc1cc(Cc2cnc(N)nc2N)cc(OC)c1OC`: “inactive”; `NC(N)=NC(=O)Cc1c(Cl)cccc1Cl`: “inactive”; `CCC(=O)c1ccc2c(c1)N(CCCN(C)C)c1ccccc1S2`: “inactive”. To `CCCNC(C)C(=O)Nc1ccccc1C` (stereo not given) belongs “inactive”; to `CNCCC(Oc1ccccc1OC)c1ccccc1` (stereo not given), “inactive”. On to `CNC1(C)C2CCC(C2)C1(C)C` (stereo not given), for which the result was inactive. To `CN1C[C@H](C(=O)N[C@]2(C)O[C@@]3(O)[C@@H]4CCCN4C(=O)[C@H](Cc4ccccc4)N3C2=O)C[C@@H]2c3cccc4[nH]cc(c34)C[C@H]21` belongs “inactive”; to `CCNC(=O)N1CCN(CCCC(c2ccc(F)cc2)c2ccc(F)cc2)CC1`, “inactive”. To `CC(N=C(NC#N)Nc1ccncc1)C(C)(C)C` (stereo not given) belongs “inactive”; to `O=c1[nH]c(=O)n([C@H]2C[C@H](O)[C@@H](CO)O2)cc1Br`, “inactive”; to `N[C@@H](COP(=O)(O)O)C(=O)O`, “inactive”.

For the compound `CC1=NS(=O)(=O)c2cc(Cl)ccc2N1`, the result was inactive. To `O=C(O)CN(CCOCCOCCN(CC(=O)O)CC(=O)O)CC(=O)O` belongs “inactive”.

Turning to `Cc1nc2ccccn2c(=O)c1CCN1CCC(C(=O)c2ccc(F)cc2)CC1`, the call was inactive.

The values are drawn from PubChem BioAssay (NCATS).
